# DT40 TDP1 no CPT – qHTS for Inhibitors of human tyrosyl-DNA phosphodiesterase 1 (TDP1): qHTS in cells in absence of CPT; DT40 Tdp1-/- hTDP1 cells, no CPT, ATP luminescence, 48 h; Potency, µM (titrated, usually from 46.2 µM), for the others: at the top dose activity change, negative = growth inhibition, actives largely listed as inhibitors; 420,000 tested, 15% active; AID 686978, 2013; note: potency is the fitted concentration of half-maximal effect; nearly all actives have a fitted effect of over 55% in size
#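 A cellular qHTS used chicken DT40 cells lacking endogenous Tdp1 but carrying stably transfected human TDP1. Compounds were applied without camptothecin, and cell growth kinetics were judged by ATP-dependent luminescence after ≥48 hr.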
# Giardia killer – kills Giardia lamblia | AID 540267 | Giardia lamblia trophozoite viability | 340,000 tested, 0.15% active | activity change, % at 7.66 µM, hits read low; in the data active = activity change below about -80%; inconclusive = between about -30% and that limit;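 note: parasites exposed to compound for two days anaerobically before the ATP read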
#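 Killing of trophozoites was scored by loss of ATP luminescence after a 48 hrs anaerobic exposure to compounds at 37 deg C, using 100 cells per well.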
# TDP1 cell CPT – DT40-hTDP1 cell growth loss with CPT. Potency, µM (highest dose often 46.2 µM), inactives show at the highest dose activity change, negative = growth inhibition, hits mostly inhibitors. 420,000 tested, 12% active. chicken DT40 Tdp1-/-;hTDP1 cells + 20 nM CPT, ATP luminescence, 48 h. AID 686979; note: potency is the fitted concentration of half-maximal effect; nearly all actives have a fitted effect of over 55% in size
#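 Chicken DT40 Tdp1-/- cells stably complemented with human TDP1 were seeded at 400 cells/well in medium containing 20 nM camptothecin, exposed to pin-transferred compounds, and grown at 37 °C for at least 48 hr. Viability was read as ATP luminescence.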
# ELG1 DNA repair – inhibitors of ELG1-dependent DNA repair in HEK293T cells; 330,000 tested, 2.3% active; HEK293T ELG1-luciferase reporter, luminescence, 16 h; DNA damage induced by 5-fluorouridine; Potency, µM (doses to about 46.1 µM), inactives show top-dose activity change, negative = inhibition, actives largely listed as inhibitors; note: potency is the fitted concentration of half-maximal effect; nearly all actives have a fitted effect of over 55% in size
#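 In this reporter screen, reduction of luminescence relative to DMSO vehicle indicated activity. Compounds and 5-fluorouridine were added together to 2,000 cells per well, incubated for 16 hr at 37 °C, then developed with ONE-Glo.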
# TDP1 inh – blocks human tyrosyl-DNA phosphodiesterase 1; Q9NUW8; recombinant TDP1, AlphaScreen DNA substrate cleavage; Potency, µM (titrated, usually from 130 µM), without a hit: at the highest dose activity change, negative = inhibition, usual class: inhibitors; 350,000 tested, 0.28% active; AID 485290; note: potency is the fitted concentration of half-maximal effect; nearly all actives have a fitted effect of over 40% in size
# Target sequence (Q9NUW8 whole entry, looked up): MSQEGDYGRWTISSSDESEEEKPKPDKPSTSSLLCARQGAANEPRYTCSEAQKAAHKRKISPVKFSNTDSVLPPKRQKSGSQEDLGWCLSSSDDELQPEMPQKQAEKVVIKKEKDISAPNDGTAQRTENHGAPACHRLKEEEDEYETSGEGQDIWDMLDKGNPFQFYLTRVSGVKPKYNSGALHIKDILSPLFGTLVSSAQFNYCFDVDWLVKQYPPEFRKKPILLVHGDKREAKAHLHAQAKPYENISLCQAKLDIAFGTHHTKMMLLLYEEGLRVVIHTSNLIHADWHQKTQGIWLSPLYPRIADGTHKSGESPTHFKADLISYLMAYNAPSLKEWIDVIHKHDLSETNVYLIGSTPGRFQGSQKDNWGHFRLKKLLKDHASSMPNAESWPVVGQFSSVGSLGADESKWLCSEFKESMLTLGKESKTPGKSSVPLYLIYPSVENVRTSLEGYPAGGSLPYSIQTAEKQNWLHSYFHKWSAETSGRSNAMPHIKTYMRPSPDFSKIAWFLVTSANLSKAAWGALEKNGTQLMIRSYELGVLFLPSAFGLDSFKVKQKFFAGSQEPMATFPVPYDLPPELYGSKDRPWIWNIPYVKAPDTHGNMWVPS
#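 Signal: AlphaScreen proximity between streptavidin donor and anti-FITC acceptor beads on intact substrate. Reaction: Tdp1 1 nM, substrate 15 nM final, 5 min RT after 15 min compound preincubation.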
# IL-1B inflam inh – inhibitors of inflammasome signaling (IL-1 beta secretion) | activity change, % at 57.5 µM | THP-1 LPS/ATP IL-1B secretion, AlphaLISA, 16 h; active compounds read low | 360,000 tested, 4.7% active | AID 743279; in the data active = activity change below about -50%; inconclusive = mostly about -30% to -49%
#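 THP-1 cells pretreated 1 hr with compounds (up to 57.5 uM final), then stimulated with LPS (250 ng/mL final) plus ATP (1.25 mM final); secreted IL-1B measured by AlphaLISA after 16 hr, decreased signal indicating inhibition.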
# Starred values were filed as active, the others as inactive; ? = inconclusive; / = no result shown; ! = a repeat was not active; [ ] = remark or other dose. Compounds with a hit are over-represented: about 19% of the library has one in this group of screens. Unless noted, calls come from the whole dose curve; as a rule, active = well fitted curve in the direction sought with a large enough effect; inconclusive = small, poorly fitted or top-dose-only effect, or another doubt; inactive = no such curve, though single readings can be large; an effect the other way counts as inactive or inconclusive. % is set by controls: 0 for no effect and ±100 for the full control effect.
SMILES,DT40 TDP1 no CPT,Giardia killer,TDP1 cell CPT,ELG1 DNA repair,TDP1 inh,IL-1B inflam inh
Cc1c(Cl)cccc1NC(=O)CSc1nc(=O)n(Cc2ccncc2)c2c1CCC2,-1%,/,-8%,/,8%,/
C[C@H]1CN([C@@H](C)CO)C(=O)c2cc(Br)cnc2O[C@@H]1CN(C)C(=O)Nc1ccc(C(F)(F)F)cc1,23µM*,/,21µM*,/,/,4
O=c1[nH][nH]c2c1[C@H](CCc1cccc(Cl)c1)O[C@H](CCc1ccccc1)C2,18µM*,/,?,/,/,0
CCOc1ccc(S(=O)(=O)NCCc2csc3nc(-c4cccc(C)c4)nn23)cc1,18µM*,/,?,/,3%,/
COc1ccc(N2CCN(c3ccc(-c4nc(-c5ccccc5)no4)cc3[N+](=O)[O-])CC2)cc1,?,/,-30%,/,3%,/
CCOc1ccccc1CNC(=O)c1ccc2c(c1)N(Cc1ccc(C)cc1)CCS2,9.2µM*,/,18µM*,/,1%,/
Cn1cccc1/C=N/N1CCN(Cc2ccccc2Cl)CC1,2.6µM*,7,-13%,1%,/,-19
O=C(Nc1ccc(S(=O)(=O)NCc2cccnc2)cc1)c1ccco1,?,-8,?,?,6%,22
CCOC(=O)c1cnc2cc(F)c(F)cc2c1N1CCN(C)CC1,/,/,/,-18%,/,/
CCOC(=O)[C@]12CCCC=C1N(Cc1ccc3c(c1)OCO3)C(=O)[C@H](CC(=O)NCc1cccc3ccccc13)C2,?,/,?,/,/,-25
Oc1c(N=NC(=S)Nc2ccccc2F)c2ccccc2n1Cc1ccc(Cl)cc1,5.8µM*,13,4.6µM*,?,3%,-11
CCN=C1S/C(=C\c2cc(Cl)c(OC)c(OC)c2)C(=O)N1CC,?,-10,?,?,/,-14
O=C(Nc1cc(S(=O)(=O)N2CCCCC2)ccc1O)c1ccccc1NS(=O)(=O)c1ccc(F)cc1,-26%,-13,-20%,-6%,4%,-56*!
COc1ccc(N2CCN(C(=O)c3cc(S(=O)(=O)N4CCCCCC4)ccc3OC)CC2)cc1,16µM*,-10,?,-10%,3%,-9
CN(Cc1ccccc1)C(=O)c1[nH]cnc1C(=O)Nc1nccs1,-7%,-4,?,11%,0%,-19
CC(CCc1ccccc1)NC(=O)CCCCCNc1nc(=S)[nH]c2ccccc12 (centres undefined),/,/,/,?,7%,/
C=CCc1cc(OC)ccc1OCCN1CC(C)OC(C)C1 (centres undefined),-8%,?,-14%,6%,/,2
CCOc1cc(NC(=S)Nc2ccc(Cl)cc2)c(OCC)cc1NC(C)=O,?,5,-28%,7.3µM*,-4%,-11
CCc1cc2c(=O)c(-c3nc4ccccc4n3C)coc2c(CN2CCCC(C)C2)c1O (centres undefined),9.2µM*,3,?,-5%,/,-1
O=C(NCCc1ccccc1C(F)(F)F)C1CCC(=O)N(CCCN2CCCC2=O)C1 (centres undefined),20%,-11,33%,4%,4%,13
COc1ccc(/C=C\c2onc(C)c2S(=O)(=O)N2CCC(C(=O)Nc3cccc(Cl)c3)CC2)cc1,9.2µM*,/,6.5µM*,/,5%,/
Cc1noc(C)c1C(=O)N1CCC2(CCCN(c3ncccn3)C2)CC1,-10%,/,-18%,/,/,/
Cc1ccc(S(=O)(=O)N(C)c2ccc(OCC(=O)Nc3nc4c(ccc5ccccc54)s3)cc2)cc1,?,2,?,-23%,0%,-12
COc1ccccc1[C@@]1(C)ON(c2ccccc2C(F)(F)F)C1=O,?,28,?,18µM*,-19%,-94*
CC(C)(C)C1CCc2c(sc(NC(=O)Cn3nnc(-c4ccccc4Cl)n3)c2C#N)C1 (centres undefined),-17%,/,-9%,/,2%,/
